Screens deposited in PubChem BioAssay by National Center for Advancing Translational Sciences (NCATS).
Shiga inhibitor = blocks Shiga toxin action in Vero cells; Vero cells, Shiga toxin protein synthesis inhibition reporter; inhibition, % at 38.7 µM; hit rate 9.2% among 290,000; in the data active = inhibition mostly above about 28%, no sharp cut-off; inactive = mostly below about 43%
Pf growth 48h = inhibits P. falciparum growth in the first generation, 48 h; P. falciparum luciferase growth in erythrocytes, 48 h; Potency, µM (titrated, usually from 28.7 µM), usual class: inhibitors; hit rate 5.9% among 310,000
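Cell-based growth assay: transgenic P. falciparum expressing firefly luciferase, cultured in red cells within RPMI 1640 containing 0.5% w/v Albumax, 24 mM bicarbonate and gentamycin. A drop in luciferase activity indicates inhibition.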
Pf growth 96h = inhibits malaria parasite growth, 96 h | Potency, µM (top dose mostly 28.7 µM), usual class: inhibitors | hit rate 6.9% among 320,000 | P. falciparum luciferase reporter growth, 96 h | AID 504834
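P. falciparum expressing integrated firefly luciferase grown in erythrocytes (2% hematocrit, 0.05% parasitemia final) with compounds for 96 hours at 37 C, 5% CO2. Growth inhibition read as loss of luminescence after adding luciferase detection reagent.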
Cycloheximide cs = counter-screen for Shiga toxin inhibitors: cycloheximide protein synthesis inhibition; hit rate 12% among 300,000; cell reporter, cycloheximide protein synthesis inhibition counterscreen; max response, %; in the data active = max response mostly above about 13%, no sharp cut-off; inactive = mostly below about 14%; note: read at 38.3 µM for the half of the compounds with a filed dose
LmPK inh = inhibitors of Leishmania mexicana pyruvate kinase; purified LmPK, Kinase-Glo ATP luminescence, 1 h; hit rate 0.37% among 290,000; Q27686; Potency, µM (titrated, usually from 57.5 µM), usual class: inhibitors; AID 1721
Target sequence (Q27686 whole entry, looked up): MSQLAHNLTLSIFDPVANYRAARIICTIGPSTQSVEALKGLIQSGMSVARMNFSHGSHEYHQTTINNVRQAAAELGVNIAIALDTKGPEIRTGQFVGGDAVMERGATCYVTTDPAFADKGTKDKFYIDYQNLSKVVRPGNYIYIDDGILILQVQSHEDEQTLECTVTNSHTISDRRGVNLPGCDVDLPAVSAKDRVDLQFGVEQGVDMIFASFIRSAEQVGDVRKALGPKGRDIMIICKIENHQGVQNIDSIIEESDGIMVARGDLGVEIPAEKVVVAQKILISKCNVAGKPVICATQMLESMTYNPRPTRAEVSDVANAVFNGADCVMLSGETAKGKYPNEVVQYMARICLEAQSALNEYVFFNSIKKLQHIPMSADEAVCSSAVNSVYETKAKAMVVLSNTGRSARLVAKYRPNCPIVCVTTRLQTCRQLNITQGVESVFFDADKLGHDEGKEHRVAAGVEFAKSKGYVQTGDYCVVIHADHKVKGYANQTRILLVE
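Kinase-Glo luminescence read after 1 h RT reaction of 0.1 nM LmPK with 0.5 mM PEP and 0.1 mM ADP. Activity scaled between uninhibited and enzyme-free controls.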
Numbers stand for hits; i = inactive; ? = inconclusive; nt = no result given; [ ] = dose if it differs, or a comment. Sampled rows, rich in hits. Any-hit rate of the full collection: about 22%. Unless noted, calls come from the whole dose curve; as a rule, active = well fitted inhibition curve with a large enough effect; inconclusive = small, poorly fitted or top-dose-only effect, or another doubt; inactive = no such curve, though single readings can be large or run the other way.

SMILES	Shiga inhibitor	Pf growth 48h	Pf growth 96h	Cycloheximide cs	LmPK inh
CCN(CCN1CCCC1)C(=O)c1cc(COc2ccccc2SC)on1	i	i	?	i	i
COc1ccccc1OCCC(=O)Nc1cccc(S(=O)(=O)N2CCCCC2)c1	i	i	i	i	i
COC(=O)c1ccc(OCC(=O)c2ccc(O)cc2O)cc1	i	i	i	i	i
COc1cccc(/C=N/NC(=O)c2cc(-c3cccn3C)n[nH]2)c1	i	?	12µM	i	i
O=[N+]([O-])c1ccc(OCCN2CCNCC2)cc1	i	i	?	i	i
Cc1cc(C)c2nc(N)sc2c1	i	i	?	34.3	i
CCCc1nn(C)c2c(=O)[nH]c(-c3cc(S(=O)(=O)Nc4ccc(NC(C)=O)cc4)ccc3OCC)nc12	i	9.28µM	11.7µM	i	i
C/C(CC(=O)NC1CCCC1)=N\NC(=O)Cc1cccs1	i	i	i	15	i
CCn1cc(C(=O)Nc2cccc(C(=O)OC)c2)c(=O)c2ccc(C)nc21	i	i	?	i	i
O=C(O)CSC1CC(=O)N(c2ccc(Br)cc2)C1=O (centres undefined)	i	i	i	i	i
Cc1cc(/C=C2\SC(=Nc3ccccc3)NC2=O)c(C)n1-c1ccc(S(N)(=O)=O)cc1	i	4.15µM	?	i	i
CCN(CC)C(=O)CSc1nc2c(c(-c3cccnc3)c1C#N)CCCC2	i	i	i	i	i
CC1CCCN(C(=O)CCc2nnc(-c3ccc4c(c3)OCO4)o2)C1 (centres undefined)	101	i	?	37	i
COCCNC(=O)c1ccc2c(=O)n(Cc3ccco3)c(SCC(=O)NC3CCCC3)nc2c1	i	nt	12µM	i	i
O=C(NCC(=O)N(c1ccccc1)C(C(=O)NCC1CCCO1)c1ccccc1)c1ccco1 (centres undefined)	i	i	i	i	i
Cc1ccccc1NS(=O)(=O)c1cccc2nsnc12	i	i	?	i	i
CCC(CC)c1nnc(NC(=O)c2cccc(S(=O)(=O)N3CCc4ccccc43)c2)s1	i	15µM	?	i	i
O=C(Oc1ccc2c3c(c(=O)oc2c1)CCCC3)c1cccs1	i	i	i	i	i
NNc1nc2c(Cl)c(Cl)ccc2s1	30	i	i	25	i
O=[N+]([O-])c1cc2c(cc1/C=N/Nc1nc(N3CCCC3)nc(N3CCCC3)n1)OCO2	i	i	i	i	i
CC(C(=O)N1CCc2ccccc2C1)N1C(=O)c2ccccc2C1=O (centres undefined)	i	i	i	i	i
Cc1ccc(S(=O)(=O)N2CCOCC2)cc1C(=O)N(Cc1nnc(-c2ccccc2Cl)o1)C1CC1	i	?	?	i	i
CC1C(=O)O[C@@H]2C[C@@H](C)[C@@H]3CCC(=O)[C@@]3(C)[C@@H](O)[C@H]12 (some centres undefined)	i	i	i	i	i
CN(CC1CCCN(CCc2cccc(C(F)(F)F)c2)C1)C(=O)c1ccco1 (centres undefined)	i	i	i	i	i
COc1cccc(CN2CCN(Cc3c(C)nn(C(C)C)c3C)CC2CCO)c1 (centres undefined)	i	i	10.4µM	i	i
SMILES	Shiga inhibitor	Pf growth 48h	Pf growth 96h	Cycloheximide cs	LmPK inh
Cn1nc(C(C)(C)C)cc1C(=O)NCc1ccc2c(c1)OCO2	i	i	i	i	i
Cn1nc(C(=O)N2CCN(c3ccccc3F)CC2)c2c1-c1ccccc1S(=O)(=O)C2	i	i	i	i	i
Fc1ccc(CSc2ccc(-c3cccs3)nn2)cc1	i	i	i	29.8	i
O=C(COc1ccccc1C(=O)c1cnn(-c2ccccc2)c1)Nc1ccc2ccccc2c1	i	i	i	57	i
O=C(CCl)Oc1ccc2occ(C(=O)c3cccs3)c2c1	i	nt	i	39.3	i
Cc1cc(C)n2nc(SCC(=O)N3CCN(c4ccc(F)cc4)CC3)nc2n1	nt	?	6.6µM	nt	nt
COc1ccc(Cn2c(-c3ccco3)nc3oc4ccccc4c(=O)c3c2=O)cc1	i	i	i	i	i
COc1ccc(Cl)cc1NC(=O)c1cnc2sccn2c1=O	i	i	i	i	i
COc1cccc(OC)c1C(=O)Nc1cc(C)nn1-c1nc2ccccc2[nH]1	i	9.3µM	7.4µM	i	i
C/C(CC(=O)NC12CC3CC(CC(C3)C1)C2)=N\NC(=O)Cc1cccs1	i	i	?	i	i
COc1ccc(-c2nc3n(c(=O)c2C#N)CCCS3)cc1	i	nt	i	15	i
Cc1n[nH]c(C)c1S(=O)(=O)N(C)Cc1ccco1	nt	i	i	nt	nt
COCCn1c(N)c(C(=O)NCC2CCCO2)c2nc3ccccc3nc21 (centres undefined)	i	?	i	i	i
Cc1ccc(/C=C/C(=O)Nc2ncc(C)s2)o1	69	i	i	47	i
O=C(COC(=O)C12CC3CC(CC(C3)C1)C2)NCCc1ccccc1	i	i	nt	i	i
Cc1ccc2nc(-c3ccc4c(c3)NC(=O)CO4)cn2c1	72.2	i	i	42.2	i
Brc1ccc(-c2csc3ncnc(-n4nnc5ccccc54)c23)cc1	i	i	?	i	i
COc1ccc(C)cc1NC(=O)N1CCCc2ccccc21	75	i	i	23	i
O=C(Nc1ccc2c(c1)OCCO2)C(=S)NCc1ccccc1	82	i	i	49	i
NS(=O)(=O)c1cc(C(=O)OCC(=O)N2CCc3ccccc3C2)ccc1Cl	nt	i	?	nt	nt
O=C(O)CSc1nnc(-c2ccc(Cl)cc2Cl)n1Cc1ccccc1	i	i	i	i	i
COc1ccc(/C=C2\SC(=O)N(CCC(=O)Nc3ccccc3)C2=O)cc1OC	i	i	i	i	i
O=C(Oc1cccc(/C=N/Nc2nc(Nc3ccccc3)nc(N3CCOCC3)n2)c1)c1ccco1	22.5	?	i	13.3	i
Cc1ccc(S(=O)(=O)N2CCOCC2)cc1NC(=O)COc1ccc2c(C)cc(=O)oc2c1	i	?	9.3µM	i	i
CNC(=S)NNC(=O)c1cccs1	i	i	i	i	i
SMILES	Shiga inhibitor	Pf growth 48h	Pf growth 96h	Cycloheximide cs	LmPK inh
CN(C)S(=O)(=O)c1ccc2nc(NC(=O)c3cccs3)sc2c1	70	nt	i	41	i
COc1cccc(C(=O)NCC(c2cccnc2)N2CCN(c3ccccc3OC)CC2)c1 (centres undefined)	i	11.7µM	?	i	i
O=C(Nc1ccccc1-c1nnc(SCc2ccc(Cl)cc2Cl)o1)c1ccccc1	i	i	2.33µM	i	i
COC(=O)c1ccc(NC(=O)CNc2ccccc2)cc1	61	i	i	36	i
O=S1(=O)N=C(Nc2ccc(O)c(CN3CCCCC3)c2)c2ccccc21	i	1.5µM	?	i	i
O=C(c1cc(-c2ccncc2)nc2ccccc12)N1CCN(c2ccc(N3CCOCC3)nn2)CC1	i	11.7µM	?	i	i
CCOC(=O)CN1C(=O)CN(c2ccc(C)cc2)C1=O	50	i	i	29	i
COc1ccc(C2=NOC(C(=O)N(C)Cc3ccccc3)C2)cc1 (centres undefined)	i	i	i	i	i[11.5 µM]
CC(S)C(=O)NCC(=O)O (centres undefined)	i	i	i	i	nt
CCOC(=O)c1c(/N=C/N(C)C)sc(/C=N/Nc2ccccc2)c1-c1ccccc1Cl	i	6.57µM	?	i	i
